Screens (PubChem)
A selection: hits, their analogues and other compounds. The true share with any hit is near 1.1%.
LAP4 TOR yeast: alters LAP4-GFP fluorescence in TOR pathway yeast screen | AID 2023 | GFP response vs DMSO, % at 10 µM | S. cerevisiae LAP4-GFP multiplex, flow cytometry GFP, 3 h; median GFP as percent of DMSO wells | hit rate 0.34% among 320,000;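 active means GFP response vs DMSO above a set limit, about the screen mean plus 3 SD, cut at about 150% in these data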
CIT2 TOR yeast: yeast TOR pathway CIT2-GFP modulation | S. cerevisiae CIT2-GFP strain, flow cytometry, 3 h; 100 means same as DMSO wells | GFP response vs DMSO, % at 10 µM | hit rate 0.065% among 320,000 | AID 2029;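 active means GFP response relative to DMSO above a set limit, near the screen mean plus 3 SD, cut at about 150% in these data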;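 further: ratio of well median GFP fluorescence to mean of DMSO wells on the plate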
RPL19A-GFP yeast: modulators of TOR pathway RPL19A-GFP in S. cerevisiae | S. cerevisiae RPL19A-GFP strain, flow cytometry, 3 h; hits give low values | hit rate 0.3% among 330,000 | percent response vs DMSO, % at 10 µM;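 active means percent response vs DMSO below 50%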;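 further: median channel GFP fluorescence of the barcoded RPL19A-GFP strain; ratio of sample median GFP to plate DMSO average so 100% = DMSO; lower means less RPL19A-GFP as with rapamycin TOR inhibition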
MEP2 TOR yeast: yeast TOR pathway MEP2-GFP modulation. S. cerevisiae MEP2-GFP strain, flow cytometry GFP, 3 h; 100% = DMSO control level. GFP response vs DMSO, % at 10 µM. hit rate 0.51% among 330,000. AID 2016;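 active means GFP response versus DMSO above a set limit, roughly screen mean plus 3 SD, cut at about 180% in these data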;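 further: median GFP fluorescence of the barcode-gated MEP2-GFP cells per well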
AGP1 TOR yeast: modulators of TOR pathway AGP1-GFP in S. cerevisiae. S. cerevisiae AGP1-GFP multiplex flow cytometry, 3 h; GFP as percent of DMSO wells. GFP response vs DMSO, % at 10 µM. hit rate 0.02% among 320,000. AID 2066;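 active means GFP response relative to DMSO above a set limit, near screen average plus 3 SD, cut at about 150% in these data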;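 further: median GFP channel fluorescence of the gated AGP1 strain per well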
VLA-4 inh: inhibition in a human VLA-4 binding assay | hit rate 0.2% among 330,000 | VLA-4 expressing cells, ligand binding flow cytometry | inhibition, % (about 7 µM as worked out from the volumes in the protocol) | P13612; in the data active means inhibition above about 50%
Target sequence (P13612 whole entry, looked up): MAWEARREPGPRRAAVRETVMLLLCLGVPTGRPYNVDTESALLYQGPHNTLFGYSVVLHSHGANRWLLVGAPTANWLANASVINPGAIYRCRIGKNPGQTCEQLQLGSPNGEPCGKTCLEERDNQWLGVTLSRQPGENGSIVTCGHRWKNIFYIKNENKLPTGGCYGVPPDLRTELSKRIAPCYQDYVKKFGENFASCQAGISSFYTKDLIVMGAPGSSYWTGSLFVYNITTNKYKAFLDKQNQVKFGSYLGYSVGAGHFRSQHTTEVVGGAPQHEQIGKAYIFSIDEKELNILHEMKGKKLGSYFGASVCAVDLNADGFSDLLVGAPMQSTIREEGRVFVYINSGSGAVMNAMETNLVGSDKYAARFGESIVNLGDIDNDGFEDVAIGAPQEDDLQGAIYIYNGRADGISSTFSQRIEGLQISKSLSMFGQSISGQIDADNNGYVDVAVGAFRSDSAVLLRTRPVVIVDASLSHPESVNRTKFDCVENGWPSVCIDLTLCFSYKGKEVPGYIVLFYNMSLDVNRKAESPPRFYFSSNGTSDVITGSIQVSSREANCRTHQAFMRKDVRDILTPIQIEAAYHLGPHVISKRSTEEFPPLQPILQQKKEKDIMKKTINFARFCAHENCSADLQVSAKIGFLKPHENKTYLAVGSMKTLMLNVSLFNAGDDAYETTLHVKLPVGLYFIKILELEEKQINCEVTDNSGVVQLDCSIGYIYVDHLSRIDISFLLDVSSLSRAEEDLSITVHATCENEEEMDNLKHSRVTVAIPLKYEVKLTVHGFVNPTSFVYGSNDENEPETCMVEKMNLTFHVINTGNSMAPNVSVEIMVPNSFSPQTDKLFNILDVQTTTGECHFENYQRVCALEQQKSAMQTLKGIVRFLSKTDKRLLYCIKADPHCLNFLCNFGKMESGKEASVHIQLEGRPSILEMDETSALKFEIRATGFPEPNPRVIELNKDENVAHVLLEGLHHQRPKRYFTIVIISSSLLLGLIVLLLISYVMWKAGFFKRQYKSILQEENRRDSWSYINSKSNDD
VLA-4 mod pick: confirmation of allosteric modulators of human VLA-4 integrin; shares compounds with VLA-4 inh; U937 cells, HUTS-21 LIBS mAb binding, flow cytometry; LDV ligand present at threefold Kd; inhibition, % at 6.7 µM; hit rate 2% among 1,300; in the data active means inhibition above about 40%;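 further: 0% = ligand without compound and 100% = no ligand background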
* hit, by the source's call; x = no result given; ! = not confirmed by another sample.

SMILES	LAP4 TOR yeast	CIT2 TOR yeast	RPL19A-GFP yeast	MEP2 TOR yeast	AGP1 TOR yeast	VLA-4 inh	VLA-4 mod pick
c1ccc2[nH]c(NCCCN3CCOCC3)nc2c1	101.8	98.8	98.4	102.4	102.8	61.8*	7.7
COC(=O)NCC(c1cccnc1)N1CCOCC1 (configuration not stated)	107.4	121.6	102.6	102.2	107.2	-7.0	x
O=C(O)c1cc(-c2ccc(Cl)cc2)n(-c2cccc(Cl)c2)n1	105.0	87.0	94.5	97.8	91.9	6.7	x
Cc1ccc(N(CC2=NCCN2)c2cccc(O)c2)cc1	107.4	88.8	101.7	102.2	91.3	55.5*!	5.6
COc1ccccc1N(C)S(=O)(=O)c1ccc(C)c(C(=O)Nc2nccs2)c1	95.2	88.7	90.9	90.8	97.6	7.2	x
CCCCCn1c(=O)c(C(=O)OCC)c(O)c2ccccc21	108.1	80.7	97.5	105.3	104.0	15.6	x
O=C(NCc1ccccc1C(F)(F)F)c1cccc2c1C(=O)c1ccc(N3CCCCC3)cc1S2(=O)=O	87.0	99.7	96.0	87.9	99.0	-39.6	x
Cc1ccc(S(=O)(=O)NCc2ccccc2)cc1C(=O)N1CCCCCCC1	115.3	104.8	103.5	100.0	116.0	-1.7	x
CCCCn1c(N)c(N(CCOC)C(=O)CSc2nnc(-c3ccncc3)n2CCC)c(=O)[nH]c1=O	101.8	99.4	99.0	98.6	101.2	15.4	x
O=S(=O)(Nc1c(O)ccc2ccccc12)c1ccc(F)cc1	118.8	104.4	97.6	108.4	113.5	-51.7	x
COc1cc(OC)cc(C(=O)Nc2ccc(S(=O)(=O)N3CCOCC3)cc2)c1	101.8	105.3	100.8	106.8	104.7	6.4	x
O=C(c1cc(Br)ccc1Cl)N1CCN(c2ccc(N3CCOCC3)nn2)CC1	104.5	103.0	99.4	108.3	103.1	50.8*	2.7
O=C1/C(=C/C=C/c2ccccc2)Oc2c1ccc(O)c2CN1CCN(CCO)CC1	102.9	93.8	96.6	99.0	96.9	-7.3	x
CCO[C@H]1OC(C(=O)NC2CC2)=C[C@@H](c2ccc(Br)cc2)[C@@H]1CCCO	133.8	66.6	98.4	101.7	76.0	19.5	x
CCOCCn1c(=NC(=O)/C=C/c2ccccc2Cl)sc2cc(NC(C)=O)ccc21	98.1	100.7	89.7	132.3	92.2	43.4	-9.3
CC1CC(C)CN(C(=O)c2ccc3c(c2)OCCO3)C1 (configuration not stated)	99.8	101.2	99.8	100.9	99.3	3.9	x
COc1ccc(N=Nc2cc(C)ccc2O)cc1	105.1	99.7	98.4	104.2	95.4	-4.2	x
O=C(Nc1ccccc1N1CCOCC1)c1ccc(N2CCCC2=O)cc1	91.6	83.5	91.4	92.6	91.2	9.3	x
CCOC(=O)c1c(NC(=O)COC(=O)CNC(=O)c2ccc(Cl)cc2Cl)sc(C(=O)N(C)C)c1C	101.8	98.3	95.0	96.0	106.0	51.6*	0.7
CCOC(=O)c1c(NC(=O)C2c3ccccc3Oc3ccccc32)sc(C(C)=O)c1C	92.7	98.5	97.5	97.7	101.1	-8.8	0.0
CN(C)CCCN(C(=O)C1COc2ccccc2O1)c1nc2cc3c(cc2s1)OCO3 (configuration not stated)	95.0	91.4	95.0	94.0	97.3	-2.2	x
COc1ccc(NC(=O)CN2C(=O)COc3ccccc32)cc1OC	100.7	104.0	100.0	107.0	103.9	3.5	x
COc1ccc(C2C3=C(CC(C)(C)CC3=O)Oc3ncn(CCCn4ccnc4)c(=N)c32)cc1 (configuration not stated)	94.6	92.3	89.2	104.8	99.3	90.0*	8.2
O=C(CC1SCCNC1=O)Nc1ccccc1Cl (configuration not stated)	115.4	110.9	118.9	109.8	111.7	58.9*	2.4
O=C1COc2ccc(N3C(=O)c4ccccc4C3=O)cc2N1	97.1	93.5	97.9	102.0	103.6	52.2*	9.0
SMILES	LAP4 TOR yeast	CIT2 TOR yeast	RPL19A-GFP yeast	MEP2 TOR yeast	AGP1 TOR yeast	VLA-4 inh	VLA-4 mod pick
Cc1noc(C)c1S(=O)(=O)N(C)C[C@H]1Oc2c(cccc2N(C)C)C(=O)N([C@H](C)CO)C[C@@H]1C	95.8	105.7	94.8	88.4	101.1	22.7	x
CC(C)(C)NC(=O)N1c2ccccc2Sc2ccccc21	91.3	96.2	103.6	99.3	97.6	54.4*	2.6
NC(=O)C1CCN(C(=O)Cc2ccsc2)CC1	94.4	100.9	103.6	102.8	97.5	-0.3	x
O=C(CN1CCCCC1)N1N=C(c2cccs2)CC1c1cccs1 (configuration not stated)	95.0	102.2	103.6	99.7	102.9	40.4	-1.2
CO/N=C/CC(=O)c1ccc([N+](=O)[O-])c(CS(=O)(=O)c2ccc(Cl)cc2)c1	91.1	97.4	97.7	94.9	94.2	41.8	-18.3
COc1ccccc1N1CCN(CCCNc2cc(=O)n(C)c(=O)n2C)CC1	99.2	94.8	98.0	95.5	98.3	54.8*	10.0
CCCCC(=O)OCC(=O)c1[nH]c(C)c(C(=O)OCC)c1C	104.7	109.8	105.6	105.9	103.9	-15.4	2.4
COc1cc(C=C2C(=O)c3ccccc3C2=O)ccc1O	90.0	95.7	103.0	91.1	96.8	7.2	x
COc1ccc(/C=C/C(=O)O)cc1COc1cccc(C)c1	103.3	90.5	98.1	102.1	103.2	x	x
CC(C)OC(=O)c1ccc(NC(=O)C2C3CC4OC(=O)C2C4C3)cc1 (configuration not stated)	96.2	94.4	99.9	98.6	100.1	4.7	x
CCOC(=O)N1CCC2(CC1)CC(=O)c1cc(O)ccc1O2	95.1	97.6	96.2	100.3	x	109.4*	10.4
Cc1cc(=O)[nH]c(N/N=C/c2sccc2C)n1	100.3	100.9	103.7	106.7	105.1	x	x
CC1(C2CC2)NC(=O)N(CC(=O)Nc2ccc(F)cc2F)C1=O (configuration not stated)	92.4	96.0	95.7	97.7	96.8	-10.0	x
CCc1ccc([C@H]2C(C(=O)O)=C[C@@H](CC)N2S(=O)(=O)c2ccc(C)cc2)cc1	102.0	90.1	107.6	102.1	95.5	23.5	-1.4
